# Laboratory results: PubChem BioAssay (Tox21)
# Unmarked numbers belong to inactive results. Inconclusive results are not listed. A call without a number means that no potency is given here. The source made the active and inactive calls. Unless noted, calls come from the whole dose curve.
# Tests used:
# [1] = molecular target: Acetylcholinesterase (Homo sapiens) (UniProt P22303); assay: Acetylcholinesterase (AChE) small molecule antagonists: enzyme-based qHTS assay (AID 1347397); conditions: Potency: AChE enzyme activity inhibition; outcome: AChE enzyme activity inhibition; note: nearly all actives have a fitted effect of over 55% in size; note: potency is the fitted concentration of half-maximal effect
# Acetylcholinesterase (Homo sapiens), sequence (P22303 whole entry, looked up): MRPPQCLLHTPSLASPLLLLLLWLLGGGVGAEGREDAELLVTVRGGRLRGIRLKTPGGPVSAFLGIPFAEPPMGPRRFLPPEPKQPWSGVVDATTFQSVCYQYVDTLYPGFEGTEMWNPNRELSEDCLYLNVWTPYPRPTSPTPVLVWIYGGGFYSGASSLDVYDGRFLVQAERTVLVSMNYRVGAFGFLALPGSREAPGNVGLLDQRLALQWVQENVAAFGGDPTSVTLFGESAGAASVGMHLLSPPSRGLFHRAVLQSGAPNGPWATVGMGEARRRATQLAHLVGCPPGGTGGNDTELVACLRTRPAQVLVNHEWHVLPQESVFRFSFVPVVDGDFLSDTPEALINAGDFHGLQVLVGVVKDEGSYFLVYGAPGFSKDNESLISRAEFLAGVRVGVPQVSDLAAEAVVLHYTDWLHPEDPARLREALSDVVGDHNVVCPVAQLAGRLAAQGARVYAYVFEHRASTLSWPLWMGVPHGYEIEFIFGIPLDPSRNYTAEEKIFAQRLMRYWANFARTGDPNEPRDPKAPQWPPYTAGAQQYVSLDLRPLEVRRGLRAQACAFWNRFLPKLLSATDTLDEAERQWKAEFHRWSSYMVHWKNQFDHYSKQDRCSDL
# Outline: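 Recombinant human AChE, dispensed at 50 mU/mL, was preincubated with Tox21 10K compounds or DMSO vehicle for 30 min at room temperature. DTNB plus acetylthiocholine was then added, and thiocholine was measured colorimetrically after a further 10 min.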
# [2] = molecular target: Acetylcholinesterase (Homo sapiens) (UniProt P22303); assay: Acetylcholinesterase (AChE) small molecule antagonists: fluorescence cell-based qHTS assay (AID 1347398); conditions: Potency: AChE activity; outcome: AChE activity; note: nearly all actives have a fitted effect of over 50% in size; note: potency is the fitted concentration of half-maximal effect
# Outline: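 Human SH-SY5Y cells were plated overnight at 37 C, exposed to compound for 30 min at 37 C, 5% CO2, then given acetylthiocholine plus Thiolite Green for 40 min at room temperature; thiocholine fluorescence (Ex/Em 490/520 nm) reports endogenous AChE activity.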
# [3] = molecular target: Acetylcholinesterase (Homo sapiens) (UniProt P22303); assay: Acetylcholinesterase (AChE) small molecule antagonists: enzyme-based qHTS assay with human liver microsomes (AID 1347399); conditions: Potency: qHTS inhibition; outcome: qHTS inhibition; note: nearly all actives have a fitted effect of over 60% in size
# Outline: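 Recombinant human AChE (50 mU/mL in the enzyme mix) and human liver microsomes (0.25 mg/mL final) were preincubated with compound and NADPH (0.25 mg/mL final) for 30 min at 37 C. Acetylthiocholine/DTNB was then added; thiocholine was read colorimetrically after 10 min at room temperature.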
# [4] = qHTS assay for small molecule agonists of the p53 signaling pathway (AID 651631); note: nearly all actives have a fitted effect of over 15% in size
# Outline: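 Agonist mode screen using a stably integrated beta-lactamase gene under p53 response elements in HCT-116 cells. Compound exposure lasts 16 h at 37 °C; fluorescence intensity is measured following 2 h FRET substrate loading.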
# [5] = molecular target: Glucocorticoid receptor (Homo sapiens) (UniProt P04150); assay: qHTS assay to identify small molecule antagonists of the glucocorticoid receptor (GR) signaling pathway (AID 720692; active = well fitted inhibition curve with a large enough effect in the signal ratio in the repeat runs, not every such curve was filed as active; the % refers to the signal ratio)
# Glucocorticoid receptor (Homo sapiens), sequence (P04150 whole entry, looked up): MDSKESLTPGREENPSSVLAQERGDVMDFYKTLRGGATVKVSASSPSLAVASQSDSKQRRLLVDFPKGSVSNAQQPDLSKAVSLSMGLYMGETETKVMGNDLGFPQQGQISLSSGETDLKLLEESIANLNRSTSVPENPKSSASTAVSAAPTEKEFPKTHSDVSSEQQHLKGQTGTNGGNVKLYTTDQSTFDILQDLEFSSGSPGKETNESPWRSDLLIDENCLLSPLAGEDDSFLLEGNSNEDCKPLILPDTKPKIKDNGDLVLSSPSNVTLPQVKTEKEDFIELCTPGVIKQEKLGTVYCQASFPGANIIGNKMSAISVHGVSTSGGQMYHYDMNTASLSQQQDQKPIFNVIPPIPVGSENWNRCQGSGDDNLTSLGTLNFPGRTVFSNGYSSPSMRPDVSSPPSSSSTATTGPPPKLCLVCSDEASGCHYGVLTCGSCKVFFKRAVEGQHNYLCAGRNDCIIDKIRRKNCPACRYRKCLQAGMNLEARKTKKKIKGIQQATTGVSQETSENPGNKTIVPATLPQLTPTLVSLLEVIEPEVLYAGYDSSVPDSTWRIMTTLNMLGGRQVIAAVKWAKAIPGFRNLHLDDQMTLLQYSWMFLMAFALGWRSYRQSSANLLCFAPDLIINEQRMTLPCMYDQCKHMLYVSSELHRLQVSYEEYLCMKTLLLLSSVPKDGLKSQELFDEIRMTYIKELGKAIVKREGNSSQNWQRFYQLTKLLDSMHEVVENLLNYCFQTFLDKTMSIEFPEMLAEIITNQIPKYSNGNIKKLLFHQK
# Outline: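 HeLa GR-bla cells; cmpd + dex 5 nM final, 18 h 37 C; LiveBLAzer B/G FRET substrate 2 h RT; fluorescence intensity read. Antagonist mode, qHTS.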
structure (smiles),measurement,setting,value
CCN1CCC[C@H]1CNC(=O)c1cc(S(N)(=O)=O)ccc1OC,Potency,[1],inactive
same,Potency,[2],inactive
same,Potency,[3],inactive
O=C(O)Cc1sc(-c2ccccc2)nc1-c1ccc(Cl)cc1,Potency,[1],inactive
same,Potency,[2],inactive
same,Potency,[3],inactive
CCCCCCCC[P+](CCCCCCCC)(CCCCCCCC)CCCCCCCC,Potency,[1],22.3 µM (active)
same,Potency,[2],62.9 µM (active)
same,Potency,[3],inactive
O=C1CC[C@H](C(=O)N2CCCCC2)N1,Potency,[1],inactive
same,Potency,[2],inactive
same,Potency,[3],inactive
CCCn1cc[n+](C)c1C,Potency,[1],inactive
same,Potency,[2],inactive
same,Potency,[3],inactive
O=S(=O)(O)c1ccccc1/C=C/c1ccc(-c2ccc(/C=C/c3ccccc3S(=O)(=O)O)cc2)cc1,Potency,[1],inactive
same,Potency,[2],inactive
same,Potency,[3],inactive
CC(C)(C)c1ccc(C=O)cc1,Potency,[1],inactive
same,Potency,[2],inactive
same,Potency,[3],inactive
CN(C(=O)C(Cl)Cl)c1ccc(OC(=O)c2ccco2)cc1,Potency,[1],inactive
same,Potency,[2],inactive
same,Potency,[3],inactive
CCCCCC(=O)CC,Potency,[1],inactive
same,Potency,[2],inactive
same,Potency,[3],inactive
C/C=C1\C(=O)C[C@H]2[C@@H]3CCC4=CC(=O)CC[C@]4(C)[C@H]3CC[C@]12C,Potency,[1],inactive
same,Potency,[2],inactive
same,Potency,[3],inactive
CCCOC(=O)c1c(Cl)c(Cl)c(Cl)c(Cl)c1C(=O)OCCC,Potency,[1],inactive
same,Potency,[2],inactive
same,Potency,[3],inactive
CN(C)CCOCCO,Potency,[1],inactive
same,Potency,[2],inactive
same,Potency,[3],inactive
CCC(C)OC(C)CC (configuration not stated),Potency,[1],inactive
same,Potency,[2],inactive
same,Potency,[3],inactive
CCCCCCCCCCCC(=O)OCC,Potency,[1],inactive
same,Potency,[2],inactive
same,Potency,[3],inactive
c1ccc2cc3c4ccccc4c4ccccc4c3cc2c1,Potency,[1],inactive
same,Potency,[2],inactive
same,Potency,[3],inactive
CCN(CC)c1ccc(C(=C2C=CC(=[N+](CC)CC)C=C2)c2cc(S(=O)(=O)O)ccc2S(=O)(=O)[O-])cc1,Potency,[1],inactive
same,Potency,[2],inactive
same,Potency,[3],inactive
Nc1ccc(Oc2ccc(N)c(N)c2)cc1,Potency,[1],inactive
same,Potency,[2],inactive
same,Potency,[3],inactive
COc1ccc(-c2cc(=O)c3c(O)cc(O[C@@H]4O[C@H](CO[C@@H]5O[C@@H](C)[C@H](O)[C@@H](O)[C@H]5O)[C@@H](O)[C@H](O)[C@H]4O)cc3o2)cc1O,Potency,[1],inactive
same,Potency,[2],inactive
same,Potency,[3],inactive
O=C(Cl)c1cccc([N+](=O)[O-])c1,Potency,[1],inactive
same,Potency,[2],inactive
same,Potency,[3],inactive
CCCCCCCC(=O)N(C)C,Potency,[1],inactive
same,Potency,[2],inactive
same,Potency,[3],inactive
CCOc1ccccc1O,Potency,[1],inactive
same,Potency,[2],inactive
same,Potency,[3],inactive
Cc1nc2n(c(=O)c1CCN1CCC(c3noc4cc(F)ccc34)CC1)CCC[C@H]2O,"activity change, negative = inhibition",[1],-5.56% [at 23.6 µM]
same,"activity change, negative = inhibition",[2],-17.1% [at 23.8 µM]
same,"activity change, negative = inhibition",[3],-2.77% [at 23.6 µM]
Cc1nccn1CC1CCc2c(c3ccccc3n2C)C1=O (configuration not stated),Potency,[1],inactive
same,Potency,[2],15.5 µM (active)
same,Potency,[3],inactive
CCCCN(CCCC)CCCOC(=O)c1ccc(N)cc1,Potency,[1],inactive
same,Potency,[3],inactive
Cc1c(C)n(CCN(C)C)c2ccc(C(=O)OCCN(C)C)cc12,Potency,[1],inactive
same,Potency,[3],inactive
c1ccc2c(c1)CCCC2C1=NCCN1 (configuration not stated),Potency,[1],inactive
same,Potency,[3],inactive
Nc1cccnc1N,Potency,[1],inactive
same,Potency,[3],inactive
O=C1C=CC(=O)N1,Potency,[1],inactive
same,Potency,[3],inactive
CCCCCCC[N+](CC)(CC)CCCCc1ccc(Cl)cc1,Potency,[1],inactive
same,Potency,[3],inactive
COC(=O)C1=C(C)NC(C)=C(C(=O)OCCN2CCN(C(c3ccccc3)c3ccccc3)CC2)C1c1cccc([N+](=O)[O-])c1 (configuration not stated),Potency,[1],inactive
same,Potency,[3],inactive
CN(C)CCOC1=Cc2ccccc2Sc2ccc(Cl)cc21,Potency,[1],inactive
same,Potency,[3],inactive
NS(=O)(=O)c1cc2c(cc1Cl)NC(CC1CCCC1)NS2(=O)=O (configuration not stated),Potency,[1],inactive
same,Potency,[3],inactive
CC(=O)Oc1ccc(C(c2ccc(OC(C)=O)cc2)c2ccccn2)cc1,Potency,[1],inactive
same,Potency,[2],inactive
same,Potency,[3],inactive
Cc1cc(O)ccc1N,Potency,[1],inactive
same,Potency,[3],inactive
Cc1ccccc1C,Potency,[4],inactive
same,Potency,[5],inactive
same,Potency,[1],inactive
same,Potency,[2],inactive
same,Potency,[3],inactive
O=C1CC2(CCCC2)CC(=O)N1CCCCN1CCN(c2ncccn2)CC1,Potency,[1],inactive
same,Potency,[3],inactive
COc1cc2nc(N3CCN(C(=O)c4ccco4)CC3)nc(N)c2cc1OC,"activity change, negative = inhibition",[1],-11.6% [at 23.6 µM]
same,"activity change, negative = inhibition",[2],-22.9% [at 23.8 µM]
same,"activity change, negative = inhibition",[3],-0.588% [at 23.6 µM]
CCc1nn(CCCN2CCN(c3cccc(Cl)c3)CC2)c(=O)n1CCOc1ccccc1,Potency,[1],inactive
same,Potency,[3],inactive
CN1CCC(=C2c3ccccc3CCc3sccc32)CC1,Potency,[1],inactive
same,Potency,[3],inactive
CN1CCN2c3ccccc3Cc3ccccc3C2C1 (configuration not stated),Potency,[1],inactive
same,Potency,[3],inactive
COc1ccc(-n2nc(C(F)F)cc2-c2ccc(S(C)=O)cc2)cc1 (configuration not stated),Potency,[1],inactive
same,Potency,[3],inactive
O=C(OCC(O)CO)c1ccccc1Nc1ccnc2cc(Cl)ccc12 (configuration not stated),Potency,[1],inactive
same,Potency,[3],inactive
CN1CCCCC1CCN1c2ccccc2Sc2ccc(S(C)=O)cc21 (configuration not stated),Potency,[1],inactive
same,Potency,[3],inactive
Oc1ccc(C(O)CNCCCCCCNCC(O)c2ccc(O)c(O)c2)cc1O (configuration not stated),Potency,[1],inactive
same,Potency,[3],inactive
CN1CCN(c2cc3c(nn2)Oc2ccccc2N3C)CC1,"activity change, negative = inhibition",[1],-13.5% [at 23.6 µM]
same,"activity change, negative = inhibition",[3],1.76% [at 23.6 µM]
Cn1c(N)c(N=O)c(=O)n(C)c1=O,Potency,[1],inactive
same,Potency,[2],inactive
same,Potency,[3],inactive
Cc1ccc(O)c([C@H](CCN(C(C)C)C(C)C)c2ccccc2)c1,Potency,[1],inactive
same,Potency,[3],inactive
Cc1ccc(C(=O)C(C)CN2CCCCC2)cc1 (configuration not stated),Potency,[1],inactive
same,Potency,[3],inactive
Cc1nc(Nc2ncc(C(=O)Nc3c(C)cccc3Cl)s2)cc(N2CCN(CCO)CC2)n1,Potency,[1],inactive
same,Potency,[3],inactive
